In the library only some 4.7% were active in any assay of this set; here they are far more common.
D3 antag: qHTS of D3 Dopamine Receptor Antagonist: qHTS; D3R cells, DiscoveRx beta-arrestin luminescence, antagonist mode; stronger effect = lower value; max response, negative = inhibition, %; actives 2.5% (n = 360,000); in the data active = max response below about -50%; inconclusive = no clear call, values can overlap the other calls
Target sequence (P35462 whole entry, looked up): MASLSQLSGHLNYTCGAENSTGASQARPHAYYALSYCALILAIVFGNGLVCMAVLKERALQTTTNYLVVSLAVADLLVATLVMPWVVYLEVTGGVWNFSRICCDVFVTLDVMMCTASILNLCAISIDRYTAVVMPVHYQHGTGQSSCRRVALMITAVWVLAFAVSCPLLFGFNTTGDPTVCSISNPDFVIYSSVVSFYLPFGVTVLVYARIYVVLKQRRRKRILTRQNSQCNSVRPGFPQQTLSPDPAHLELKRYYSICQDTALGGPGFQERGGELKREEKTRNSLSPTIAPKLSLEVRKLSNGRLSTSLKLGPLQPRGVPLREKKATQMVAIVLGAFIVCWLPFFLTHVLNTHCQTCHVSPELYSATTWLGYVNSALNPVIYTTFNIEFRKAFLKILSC
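Cells expressing the human receptor were seeded at 1500 cells/well, incubated overnight at 37 degrees C in 5% CO2, then exposed to library compounds with dopamine controls for 90 minutes at 37 degrees C before luminescent detection.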
TGFb inhibitor: qHTS for Inhibitors of TGF-b. HepG2 CAGA-GFP TGF-b/SMAD3 reporter, GFP fluorescence, 18 h; TGF-beta stimulated, 500 pg/mL final. Potency, µM (series often up to 46.1 µM), hits mostly inhibitors. actives 1.2% (n = 410,000). AID 588855, 2011; also: nearly all actives have a fitted effect of over 65% in size
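HEPG2 CAGA-GFP cells (1000/well, DMEM with 1% FBS) were pre-incubated 2 h at 37 degrees C, given compound by pin tool, then stimulated with TGF-beta at 500 pg/mL final for 18 h before per-cell GFP fluorescence imaging.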
HepG2 viability: qHTS for Inhibitors of TGF-b: Cytotox Counterscreen | AID 588856, 2011 | Potency, µM (top dose mostly 46.1 µM), actives largely listed as cytotoxic | HepG2 CAGA-GFP viability, ATP luminescence, 18 h | actives 0.76% (n = 410,000)
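HepG2 CAGA-GFP cells (1000/well, DMEM with 1% FBS) received compound, then TGF-beta at 500 pg/mL final, and were incubated 18 hours at 37 degrees C. Viability was read by CellTiter-Glo luminescence. Media-only wells were set as complete cell-killing and DMSO as no toxicity.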
S2 tox: Viability Counterscreen for Primary qHTS for Inhibitors of ATXN expression; Potency, µM (top dose mostly 56.7 µM), most hits filed as cytotoxic; AID 651635, 2014; S2 cells (HEK-293 line with an ATXN2-luciferase reporter) viability, CellTiter-Fluor protease fluorescence, 24 h; actives 0.49% (n = 400,000); also: nearly all actives have a fitted effect of over 40% in size
DRD3 agonist: qHTS of D3 Dopamine Receptor Agonist: qHTS; actives 0.58% (n = 410,000); D(3) dopamine receptor (Homo sapiens), P35462; max activation, %; D3R DiscoveRx beta-arrestin cells, luminescence, 90 min; AID 652048, 2013; in the data active = max activation above about 30%
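Agonist mode: compounds and dopamine controls were applied to plated cells for 90 min at 37 degrees C after an overnight attachment at 1500 cells/well. Luminescent read-out followed 30 - 60 minutes at room temperature with DiscoveRx detection reagent.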
ATXN2 expr inh: Primary qHTS for Inhibitors of ATXN expression | HEK-293 ATXN2-luciferase reporter, luminescence, 24 h | Potency, µM (highest dose often 57 µM), actives largely listed as inhibitors | actives 0.72% (n = 360,000) | AID 1745845, 2022; also: nearly all actives have a fitted effect of over 55% in size
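qHTS (up to 57 uM final) was run with 24 h compound exposure of reporter cells at 37 °C. Each well was multiplexed: SteadyGlo luminescence measured ATXN2-luciferase expression after a fluorogenic Gly-Phe-AFC viability readout (25 uM final).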
Hits are given with their value; 0 = inactive; ? = inconclusive; - = not tested or not shown; [ ] = remark or other dose. Unless noted, calls follow the shape of the dose curve; as a rule, active = well fitted curve in the direction sought with a large enough effect; inconclusive = small, poorly fitted or top-dose-only effect, or another doubt; inactive = no such curve, though single readings can be large; an effect the other way counts as inactive or inconclusive.

SMILES | D3 antag | TGFb inhibitor | HepG2 viability | S2 tox | DRD3 agonist | ATXN2 expr inh
O=C(N/N=C/c1cc(Cl)cc([N+](=O)[O-])c1O)c1ccc2c(c1)OCO2 | -67 | 0 | 0 | ? | 0 | ?
CCOc1ccc2nc(NC3=NC(c4ccc(OC)cc4)CC(=O)N3)nc(C)c2c1 (configuration not stated) | 0 | ? | 0 | 8.91µM | 0 | 8.91µM
CN(C)c1ccc(C=c2c3ccccc3n3c2c2c([n+]3C)CCCC2)cc1 | 0 | 2.5µM | 0 | 22µM | 0 | 8.9µM
COc1cc(/C=C(\C#N)C(=O)NC2CCCCC2C)ccc1OS(=O)(=O)c1ccc(C)cc1 (configuration not stated) | 0 | 20µM | 0 | 0 | 0 | 0
CCOc1ccccc1N=Nc1c(C)[nH]n(-c2nc(-c3ccccc3)cs2)c1=O | - | - | - | - | - | 0
CC1CCCCN1CCNC(=O)c1ccc2c(=O)n(CCc3ccccc3)c(=O)[nH]c2c1 (configuration not stated) | 0 | 0 | 0 | 0 | 0 | 0
Cc1ccc(OCCNc2cc(N3CCN(CCO)CC3)ccc2[N+](=O)[O-])cc1C | -56 | 0 | 0 | ? | 0 | 0
Cc1cc(C)c2cccnc2c1O | - | 3.2µM | 0 | - | - | -
CCCNC(=O)CCC(NS(=O)(=O)c1ccc(C)cc1)C(=O)NCCC (configuration not stated) | -56 | 0 | 0 | 0 | 0 | 0
COc1cccc(-c2nn(C)c3sc(C(=O)NCc4ccco4)cc23)c1 | 0 | ? | 0 | 0 | 0 | 0
COc1cccc(C2C3=C(N=c4s/c(=C\c5ccc(O)cc5)c(=O)n42)c2ccccc2CC3)c1OC (configuration not stated) | 0 | 0 | 0 | 0 | 0 | 0
O=C(NOCC1CC1)c1ccc(F)c(F)c1Nc1ccc(I)cc1Cl | - | - | - | ? | 0 | 31µM
O=C(COC(=O)Cc1ccccc1F)Nc1cc(S(=O)(=O)N2CCOCC2)ccc1N1CCCC1 | 0 | 0 | 0 | 1µM | 0 | 0
COc1cccc(NC(=O)CCc2nc3c(C)nn(-c4ccc(C)cc4)c3n(C)c2=O)c1 | - | 0 | 0 | 0 | 0 | 0
CC1CN(CC(O)COC2CCC(C(C)(C)C)CC2)CC(C)O1 (configuration not stated) | 0 | 0 | 0 | ? | 0 | 0[11.3 µM]
CC(NC(=O)CN1CCN(c2cccc(Cl)c2)CC1)c1ccccc1 (configuration not stated) | ? | ? | 0 | 0 | 0 | 0
CC(C)c1nc2sc3c(=O)[nH]cnc3c2c2c1CCCC2 | 0 | 0 | 0 | 0 | 0 | 0
COc1cc(Cl)ccc1OC1(C)CCN(Cc2cccc(OC)c2OC)C1 (configuration not stated) | -61 | 0 | 0 | 0 | 0 | 0
Cn1cc(C(=O)N/N=C/c2ccc(Br)c([N+](=O)[O-])c2)c2ccccc21 | -67.1 | ? | 0 | 0 | 0 | 0
OC(COc1ccc(OCC(O)CN2CCCCC2)cc1)CN1CCCCC1 (configuration not stated) | 0 | 0 | 0 | ? | 0 | -
COc1ccc(NC(=O)c2sc3nc4c(cc3c2N)CN(Cc2ccccc2)CC4)c(OC)c1 | - | 0 | 0 | - | 0 | -
CC(=O)C[C@H]1c2cc(F)cc(F)c2S(=O)(=O)N1C1CCN(Cc2ccccc2)CC1 | - | 0 | 0 | - | - | -
CCCCC/C(C=O)=C\c1ccccc1 | - | - | - | 0 | 0 | 0
CC(=O)N1CCc2cc(S(=O)(=O)CCC(=O)N3CCN(c4ccccn4)CC3)ccc21 | 0 | 0 | 0 | 0 | 0 | 0
O=S(=O)(c1ccc(Cl)s1)N1CCN(C/C=C/c2ccccc2)CC1 | -82 | ? | 0 | 0 | 0 | 0
SMILES | D3 antag | TGFb inhibitor | HepG2 viability | S2 tox | DRD3 agonist | ATXN2 expr inh
Cc1ccc(C(C)C)cc1OCC(=O)N/N=C/c1ccc2c(c1)OCCO2 | 0 | ? | 0 | 0 | 48.1 | 0
CC1=C(C(N)=O)C(c2cccc(Br)c2)n2nc(SCc3ccccc3Cl)nc2N1 (configuration not stated) | - | 0 | 0 | 0 | 56 | 0
OCC(CBr)(CBr)CBr | -54 | 0 | 0 | 0 | 0 | 0
CCN(CC)CCCNC(=O)c1nn(-c2ccc(C)cc2)c(=O)c2c1c1ccccc1n2C | - | 0 | 0 | 0 | 0 | 0
S=c1[nH]nc(-c2ccccc2)n1Cc1ccccc1 | ? | 0 | 0 | 0 | 0 | 0
CC[C@H](C)[C@H]1CNC(=S)N1CC1CCN(CC2CCC(C)CC2)CC1 (some centres not stated) | -104 | 0 | 0 | 0 | 0 | 0
Cc1cccc(C(=O)NCCN2CCN(c3ccccc3)CC2)c1 | ? | 0 | 0 | 0 | 0 | 0
N#C/C(=C\c1ccc([N+](=O)[O-])cc1)c1ccccn1 | 0 | 0 | 0 | 0 | 0 | 0
C=C1CC[C@H](O)CC1=C/C=C1\CCC[C@]2(C)[C@@H]([C@H](C)CCCC(C)(C)O)CC[C@@H]12 | - | - | - | - | 0 | -
CN(C)C(CNC(=S)Nc1cccc(Cl)c1)c1ccccc1 (configuration not stated) | -69.9 | 0 | 0 | 0 | 0 | 0
O=C(CSc1nnc(CNc2ccccc2)o1)N1CCc2ccccc21 | 0 | 0 | 0 | 0 | 43.5 | 0
CCOC(=O)/C=C/[C@H]1CCc2cccc(C)c2O1 | -63 | 0 | 0 | 0 | 0 | 0
COc1ccc(Nc2nnc(-c3ccccc3)c3ccccc23)cc1C(=O)N1CCCCC1 | 0 | 0 | 0 | 0 | 0 | 0
Cc1ccc2c(=O)n3c(nc2c1)C(Cc1ccc(O)cc1)NC(=O)c1cc2ccccc2cc1-3 (configuration not stated) | 0 | ? | 0 | ? | 0 | ?
Cc1ccc(C(=O)CSC2=C(C#N)C(c3ccco3)C3=C(CC(C)(C)CC3=O)N2)cc1 (configuration not stated) | -59 | 0 | 0 | 0 | 0 | 0
O=C(c1ccccc1)c1ccccc1C(=O)N1CCCC1 | -50 | 0 | 0 | 0 | 0 | 0
COc1ccc(OC)c(NC(=O)CCN2CCN(c3ccccc3F)CC2)c1 | 0 | 0 | 0 | ? | 64 | 0
COc1ccc(C)cc1NC(=O)CCN1CCN(c2ccccc2F)CC1 | ? | 0 | 0 | 0 | 34 | 0
CNc1c(Br)cc(/C=C2\C=Cc3ccccc32)cc1Br | - | ? | 0 | - | - | -
CC(C)OC(=O)NC(c1ccccc1)C(Cl)(Cl)Cl (configuration not stated) | -50.1 | 0 | 0 | 0 | 0 | 0
Cc1cc(Cl)ccc1OCCCC(=O)NC1CCN(C)CC1 | 0 | 0 | 0 | 0 | 0 | 0
Oc1ccc(Br)cc1C1C=C(c2ccc3c(c2)OCO3)NC(c2ccc(Br)cc2)N1 (configuration not stated) | - | ? | 0 | - | - | -
CSc1cccc(NC(=S)N(CCCN2CCCC(C)C2)Cc2cccs2)c1 (configuration not stated) | -104 | ? | 0 | ? | 0 | 0[11.3 µM]
COC1C=CC=C(C)C(=O)NC2=CC(=O)C(N)=C(CC(C)CC(OC)C(O)C(C)C=C(C)C1OC(N)=O)C2=O (configuration not stated) | 0 | 0 | 0 | ? | 0 | 0.24µM
O=C(CC1NCCN(Cc2ccccc2)C1=O)Nc1ccc(Cl)cc1 (configuration not stated) | 0 | 0 | 0 | 0 | 0 | 0
Cc1ccc(CC(=O)N2CCC(c3nc4c(nnn4Cc4ccccc4)c(=O)[nH]3)CC2)cc1 | 0 | ? | 0 | 0 | 0 | 0
O=c1c2c([N+](=O)[O-])cc([N+](=O)[O-])cc2sn1-c1ccc(Br)cc1 | 0 | 0 | 0 | 0 | 0 | 0

Source: PubChem
